MCF10A rerep: A quantitative high throughput screen for small molecules that induce DNA re-replication in MCF 10a normal breast cells; Potency, µM (highest dose often 46.1 µM), for inactives: at the top dose activity, positive = re-replication, hits mostly activators; MCF 10A DNA re-replication, Hoechst nuclear intensity, 48 h; actives 2.9% (n = 350,000); further: % of control where 0% means no effect; nearly all actives have a fitted effect of over 50% in size
KB-V1 cytotox: qHTS assay for MDR1-selective chemotherapeutics: Primary screen using the drug-selected MDR subline cells KB-V1 | KB-V1 MDR cells viability, CellTiter-Glo, 72 h | Potency, µM (doses to about 46.1 µM), hits mostly cytotoxic | actives 3.4% (n = 400,000) | AID 1347076, 2019; further: on the % scale 0 is the no-effect control and ±100 the full control effect; nearly all actives have a fitted effect of over 60% in size
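qHTS viability screen in drug-selected KB-V1 MDR cells: 72 h compound treatment at 37 degrees C, ATP luminescence end point.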
HT1080 IDH1KD tx: qHTS for induction of synthetic lethality in tumor cells producing 2HG: qHTS for the HT-1080-IDH1KD cell line | Potency, µM (doses to about 46.1 µM), inactives show at the top dose activity, negative = toxicity, actives largely listed as cytotoxic | actives 2% (n = 360,000) | HT-1080 IDH1 knockdown viability, ATP luminescence, 48 h;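 further: 0% = DMSO wells and -100% = cell-free medium wells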
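In this qHTS, HT-1080 cells depleted of IDH1 are exposed for 48 h at 37 °C to compound titrations. Toxicity is scored from CellTiter-Glo luminescence, with DMSO as full viability and medium alone as none.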
HT1080-NT tox: qHTS for induction of synthetic lethality in tumor cells producing 2HG: qHTS for the HT-1080-NT fibrosarcoma cell line; Potency, µM (series often up to 46.1 µM), inactives show top-dose activity, negative = less viability, most hits filed as cytotoxic; actives 1.6% (n = 360,000); HT-1080-NT fibrosarcoma viability, CellTiter-Glo ATP luminescence, 48 h;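 further: NT is the 2HG producing partner of a matched IDH1 knockdown line; 0% = DMSO-treated cells and -100% = media-only wells without cells; nearly all actives have a fitted effect of over 55% in size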
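HT-1080-NT; 750 cells/well; 5% FBS RPMI; 48 h compound, 37 degrees C; CellTiter-Glo luminescence; curve fitting and curve-class assignment.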
SW480 rereplic: A quantitative high throughput screen for small molecules that induce DNA re-replication in SW480 colon adenocarcinoma cells | actives 1.8% (n = 340,000) | SW480 DNA re-replication, Hoechst DNA content imaging, 48 h | Potency, µM (doses to about 46.1 µM), for the others: at the top dose re-replication activation, hits mostly activators; further: % of control where 0% means no effect; nearly all actives have a fitted effect of over 55% in size
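First, 250 cells per well were seeded. Next, compound or vehicle (23 nL) was pinned in, plates sat 48 hr at 37 C. Finally Hoechst was added for 40 min before fluorescence scanning.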
KB-3-1 tox: qHTS assay for MDR1-selective chemotherapeutics: Primary screen using the parental adenocarcinoma cell KB-3-1; KB-3-1 viability, CellTiter-Glo ATP luminescence, 72 h; Potency, µM (doses to about 46.1 µM), usual class: cytotoxic; actives 1.4% (n = 400,000); AID 1347075, 2019; further: on the % scale 0 is the no-effect control and ±100 the full control effect; nearly all actives have a fitted effect of over 60% in size
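Cytotoxicity measured as CellTiter-Glo luminescence after 72 h at 37 C. Compound titrations were pinned onto drug-naive KB-3-1 parental adenocarcinoma cells grown in DMEM with 10% FBS, and normalized data fitted to concentration-response curves.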
The depositor's hits bear a star; i = inactive; ? = inconclusive; / = no result shown; ! = not active in a repeat; [ ] = dose if it differs, or a comment. Shown are actives, neighbours in structure and some others; about 8% of the full set was active somewhere. The call rests on the fitted dose curve; in most records, active means well fitted curve in the direction sought with a large enough effect; inconclusive means small, poorly fitted or top-dose-only effect, or another doubt; inactive means no such curve, though single readings can be large; an effect the other way counts as inactive or inconclusive. Potency means the concentration at half of the fitted maximal effect.

SMILES | MCF10A rerep | KB-V1 cytotox | HT1080 IDH1KD tx | HT1080-NT tox | SW480 rereplic | KB-3-1 tox
CC1=CC(C)(C)Nc2ccc(OC(=O)CN3C(=O)CCC3=O)cc21 | -1.5% | ? | 2.51µM* | ? | 4.11µM* | i
C/C(=N\NC(=S)NCc1ccccc1)c1ccc2ccccc2c1 | 16.4µM* | ? | -8.1% | -0.3% | ? | i
COc1ccc2c(C)c(Cc3ccccc3)c(=O)oc2c1OC | -0.9% | ? | 5.9% | 9.6% | -10.8% | i
CCOc1cccc(C2C(C(=O)c3ccc(C)o3)=C(O)C(=O)N2Cc2ccccc2)c1 (stereo not drawn) | -24.0% | 8.2µM* | 15.3% | 13.4% | -6.0% | i
COc1ccc(-c2cc(-c3ccc(OC)cc3)c(C#N)c(SC)n2)cc1 | 20.6µM* | i | 7.9% | 6.5% | 23.3% | i
Cc1ccc2c(c1C)-c1c(ccc(C)c1C)C(=O)C2=O | 4.11µM* | 0.651µM* | 10.3µM* | 5.8µM* | 3.26µM* | 3.26µM*
Cc1ccc(S(=O)(=O)N(C)CCCN(C)c2nc(-c3cccs3)nc3ccccc23)cc1 | / | / | -2.8% | 0.0% | / | /
CCCN(CCC)C(=O)Cn1c(=O)n(-c2ccc(CC)cc2)c(=O)c2ccc(C(=O)NCCc3ccccc3)cc21 | / | ? | / | / | / | i
O=S(=O)(c1ccccc1Cl)N1CCCC(c2nc(-c3cccnc3)no2)C1 (stereo not drawn) | -3.3% | 7.31µM* | -0.8% | 0.1% | -3.8% | i
CCCN1CCN(CCCNC(=O)Cn2c(-c3cccs3)cc3cc(Cl)ccc32)CC1 | / | i | / | / | / | i
COc1ccc(C(NC(=O)c2c(F)c(F)c(F)c(F)c2F)c2ccccc2)cc1 (stereo not drawn) | 6.51µM* | i | ? | ? | ? | ?
C=CCNCCCCOc1ccc(Br)cc1C | 25.9µM* | i | -29.4% | -17.4% | ? | i
O=C(c1cccc(N2C(=O)C3CC=CCC3C2=O)c1)N1CCCCCC1 (stereo not drawn) | -0.3% | ? | -9.0% | 9.5% | -1.6% | i
COc1ccc(C(CNC(=O)CCNS(=O)(=O)c2ccc(C)cc2)N2CCOCC2)cc1 (stereo not drawn) | 12.1% | i | 5.3% | 15.7% | 5.17µM* | i
N#Cc1sc2nc(N3CCCCC3)c3c(c2c1N)CCCC3 | ? | 7.31µM* | ? | ? | -3.7%[9.22 µM] | ?
Cc1ccc2oc(=O)c3cnn(CC(=O)N4CCN(c5ccccc5F)CC4)c3c2c1 | / | i | / | / | / | i
CC/C(C)=N\Nc1nc(-c2cc3cc(OC)ccc3oc2=O)cs1 | ? | i | 14.6µM* | ? | ? | i
COc1ccccc1NC(=O)N1CCN(c2nnc(C)c3c(C)n(-c4ccccc4)nc23)CC1 | / | i | / | / | / | i
O=[N+]([O-])c1cccc(/C=N/Nc2nccnc2Cl)c1 | 3.4% | i | -24.0% | ? | -3.5% | i
Cc1cc(C)c(S(=O)(=O)c2ccccc2C)c(OCCO)n1 | -0.9% | i | 15.0% | 12.0% | -3.1% | i
COCCCn1c(SCCc2ccccc2)nc2cc(OC)c(OC)cc2c1=N | 7.31µM* | i | -23.3% | ? | -14.0% | i
CCC(c1nnnn1CS(=O)(=O)c1ccc(C)cc1)N1CCN(c2nc3ccccc3s2)CC1 (stereo not drawn) | ? | 4.11µM* | -2.4% | -4.3% | ? | i
O=C(CNC(=O)c1ccccc1O)N/N=C/c1cc(Br)ccc1OC(=O)/C=C/c1ccco1 | 16.2% | ? | ? | ? | ? | ?
C/C(CCN1CCCCc2nc(C)c(C)cc21)=N\OC[C@@H](O)[C@H]1O[C@@H]2OC(C)(C)O[C@@H]2[C@H]1O | 6.5% | / | / | / | -1.0% | /
CCOc1ccc(OCc2cccc(C(=O)N3CCCCCC3)c2)cc1 | ? | ? | -0.6% | -15.9% | 11.0% | i

High-throughput results as filed in PubChem BioAssay.
